Compounds without any hit were thinned out: in the full panel of roughly 79,000, 15% have a hit. Values without a mark were called inactive. No stated cut-off is given here; in the data, active means growth inhibition above about 70%; inactive means the rest.
Assay: NCI Yeast Anticancer Drug Screen. Data for the rad50 strain (AID 155);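 further: 0% = growth of vehicle-only cultures of the same strain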
Details: S. cerevisiae rad50 strain growth inhibition; at 50.0 µM; hits give high values
Summary of the method: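 Inhibition values express reduced yeast growth in compound-treated cultures relative to vehicle-treated controls.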

Point of comparison: `O=C(Nc1ccccc1)OC1C(OC(=O)c2ccccc2)OC(COC(=O)c2ccccc2)C1OC(=O)c1ccccc1` (configuration not stated), growth inhibition -0.5%. Against it:
- Nc1cccnc1NCC(O)c1ccccc1 (configuration not stated) — higher, 1.9%
- CC(=O)NC1CC2c3ccccc3C1([N+](=O)[O-])c1ccccc12 (configuration not stated) — higher, 4.1%
- CCC/C=N/NC(=O)CCCCCCCCCCCCCCCCC — higher, 7.35%
- CC(=O)OCC1COC(C2CC=CCC2C)O1 (configuration not stated) — lower, -1.9%
- CC(C)=CCC/C(C)=C/CN — higher, 9.25%
- CN(C)C(=O)C1Cc2ccccc2CC1C(=O)N(C)C (configuration not stated) — higher, -0.4%

Assay: NCI Yeast Anticancer Drug Screen. Data for the mec2-1 strain (AID 157)
Details: S. cerevisiae mec2-1 strain, at 50.0 µM, hits give high values
Summary of the method: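 Test agents were screened against the mec2-1 yeast strain, with defined DNA repair or cell cycle alteration. Growth was scored as inhibition against vehicle-only controls.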

Point of comparison: `O=C1OC(=O)C2C3C=CC(CC3)C12` (configuration not stated), growth inhibition 4%. Against it:
- Cc1[nH]c(=O)nc(N/N=C/c2ccc(Cl)cc2)c1C(=O)Nc1ccc(Cl)cc1 — higher, 16.4%
- O=c1cc(-c2ccccc2)oc2c1ccc1c(O)cccc12 — lower, -2.5%
- Cc1cc(N=[N+]=[N-])c2cc3c(cc2n1)OCO3 — lower, -7.5%
- CC(C)CC(NC(=O)OC(C)(C)C)C(=O)O (configuration not stated) — lower, -51.7%
- CC1=CC(=O)N2CCN=C2S1 — lower, -14.9%
- CC(=O)NC(C)(C)C1CCC(C)CC1 (configuration not stated) — higher, 5.45%
- CC1=CC(C)(C)N=C2SC(c3ccc(N)cc3)=NN12 — lower, 1.7%
- NCCCc1ccc(C(=O)O)cc1 — lower, 1.85%
- CC(=O)OCC1OC(n2cc(F)c(=O)[nH]c2=O)C(OC(C)=O)C1OC(C)=O (configuration not stated) — lower, 3.2%
- O=c1c(-c2ccccc2)nc2ccccc2n1CC1CCCN2CCCC[C@H]12 (some centres not stated) — lower, -10%
- CCN(C(=O)c1ccc([N+](=O)[O-])cc1)C(c1ccccc1)P(=O)(c1ccccc1)c1ccccc1 (configuration not stated) — lower, -4.5%
- Cc1cccc(-c2c3ccccc3cc3c2ccc2ccccc23)c1 — lower, -5.35%
- O=C(Cc1ccc(Cl)cc1)c1ccccc1Cl — lower, 2.75%
- CCN(CC)Cc1cc(Oc2ccc(O)c(CN(CC)CC)c2)ccc1O — higher, 8.5%
- O=[N+]([O-])/C=C/c1cn(CCCCCn2cc(/C=C/[N+](=O)[O-])c3ccccc32)c2ccccc12 — lower, -8.65%
- CC1CN(N)C(=O)O1 (configuration not stated) — lower, -18.4%
- O=C1CC(NC(=O)C(F)(F)F)c2c(Br)sc(N3CCNCC3)c21 (configuration not stated) — higher, 12.1%
- COC(=O)C1(Cc2ccccc2)Cc2ccccc2C1 — higher, 36.1%
- CCOC(=O)NN(C(=O)OCC)c1c(NN)n(C)c(=O)n(C)c1=O — lower, -19.7%
- Cc1ccc(NC2=CC(=O)c3ccccc3C2=O)cc1 — higher, 6.45%
- COc1cc2cc[n+]3c(C)c4ccc(OC)c(OC)c4cc3c2cc1OC (tested in a mixture with another compound) — higher, 17.2%
- O=C(O)c1ccccc1NCn1c(=S)sc2ccccc21 — higher, 45.8%
- COC(=O)Nc1nc2ccc(SC)cc2c(=O)[nH]1 — lower, -5.55%
- O=Cc1ccccc1Cl — higher, 12.9%
- O=S(=O)(Nc1c(Cl)c(Cl)c(NS(=O)(=O)c2ccccc2)c(Cl)c1Cl)c1ccccc1 — lower, 0.6%
- CCCCCCCCOC(=O)Nc1ccc(S(=O)(=O)CC)cc1 — lower, -7.2%
- COC(=O)CC1NC(=O)[C@]1(C)[C@H](C)O (some centres not stated) — lower, -16.2%
- O=C1N=C(C=c2ccc(=Cc3[nH]c(=O)[nH]c3O)cc2)C(=O)N1 — lower, -11.4%
- CCC1CN2CCc3cc(OC)c(OC)cc3C2CC1CC1c2cc(OC)c(OC)cc2CCN1C(=O)C1CCCN1 (configuration not stated) — lower, -1.45%
- Nc1ccc(C(=O)O)cc1O — higher, 14.2%
- CCCCCCN(C(=O)Oc1ccccc1)C(C#N)c1ccccc1 (configuration not stated) — higher, 5.55%
- Nc1ccc(-c2ccccc2)cc1[N+](=O)[O-] — lower, -8.85%
- Nc1cccnc1NCC(O)c1ccccc1 (configuration not stated) — lower, -13.7%
- CC(=O)NC1CC2c3ccccc3C1([N+](=O)[O-])c1ccccc12 (configuration not stated) — higher, 17.6%
- CCC/C=N/NC(=O)CCCCCCCCCCCCCCCCC — higher, 7.95%
- O=C(Nc1ccccc1)OC1C(OC(=O)c2ccccc2)OC(COC(=O)c2ccccc2)C1OC(=O)c1ccccc1 (configuration not stated) — lower, 0.75%
- CC(=O)OCC1COC(C2CC=CCC2C)O1 (configuration not stated) — lower, -8.9%
- CC(C)=CCC/C(C)=C/CN — lower, -2.6%
- CN(C)C(=O)C1Cc2ccccc2CC1C(=O)N(C)C (configuration not stated) — lower, -0.55%

Assay: NCI Yeast Anticancer Drug Screen. Data for the sgs1 mgt1 strain (AID 161);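 further: 0% = growth of cultures given vehicle only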
Details: S. cerevisiae sgs1 mgt1 strain, at 50.0 µM, hits give high values
Summary of the method: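 Mutant yeast exposed to compound; growth scored against vehicle-only wells.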

Point of comparison: `CCN(C(=O)c1ccc([N+](=O)[O-])cc1)C(c1ccccc1)P(=O)(c1ccccc1)c1ccccc1` (configuration not stated), growth inhibition -15.1%. Against it:
- Cc1[nH]c(=O)nc(N/N=C/c2ccc(Cl)cc2)c1C(=O)Nc1ccc(Cl)cc1 — higher, -3.9%
- O=c1cc(-c2ccccc2)oc2c1ccc1c(O)cccc12 — higher, -6.9%
- Cc1cc(N=[N+]=[N-])c2cc3c(cc2n1)OCO3 — higher, -0.4%
- CC(C)CC(NC(=O)OC(C)(C)C)C(=O)O (configuration not stated) — higher, -9.6%
- CC1=CC(=O)N2CCN=C2S1 — higher, 1.65%
- CC(=O)NC(C)(C)C1CCC(C)CC1 (configuration not stated) — higher, 1.55%
- CC1=CC(C)(C)N=C2SC(c3ccc(N)cc3)=NN12 — higher, 3.55%
- NCCCc1ccc(C(=O)O)cc1 — higher, -0.5%
- CC(=O)OCC1OC(n2cc(F)c(=O)[nH]c2=O)C(OC(C)=O)C1OC(C)=O (configuration not stated) — higher, -13.1%
- O=c1c(-c2ccccc2)nc2ccccc2n1CC1CCCN2CCCC[C@H]12 (some centres not stated) — higher, 18.3%
- Cc1cccc(-c2c3ccccc3cc3c2ccc2ccccc23)c1 — higher, -3.55%
- O=C(Cc1ccc(Cl)cc1)c1ccccc1Cl — higher, -1%
- O=C1OC(=O)C2C3C=CC(CC3)C12 (configuration not stated) — higher, -13.3%
- CCN(CC)Cc1cc(Oc2ccc(O)c(CN(CC)CC)c2)ccc1O — higher, 3.65%
- O=[N+]([O-])/C=C/c1cn(CCCCCn2cc(/C=C/[N+](=O)[O-])c3ccccc32)c2ccccc12 — higher, -2.45%
- CC1CN(N)C(=O)O1 (configuration not stated) — lower, -19%
- O=C1CC(NC(=O)C(F)(F)F)c2c(Br)sc(N3CCNCC3)c21 (configuration not stated) — lower, -25.2%
- COC(=O)C1(Cc2ccccc2)Cc2ccccc2C1 — higher, 36.4%
- CCOC(=O)NN(C(=O)OCC)c1c(NN)n(C)c(=O)n(C)c1=O — higher, 9.2%
- Cc1ccc(NC2=CC(=O)c3ccccc3C2=O)cc1 — higher, 17.8%
- COc1cc2cc[n+]3c(C)c4ccc(OC)c(OC)c4cc3c2cc1OC (tested in a mixture with another compound) — higher, -5.3%
- O=C(O)c1ccccc1NCn1c(=S)sc2ccccc21 — higher, 60.6%
- COC(=O)Nc1nc2ccc(SC)cc2c(=O)[nH]1 — higher, 3.2%
- O=Cc1ccccc1Cl — higher, 16.8%
- O=S(=O)(Nc1c(Cl)c(Cl)c(NS(=O)(=O)c2ccccc2)c(Cl)c1Cl)c1ccccc1 — higher, 13.4%
- CCCCCCCCOC(=O)Nc1ccc(S(=O)(=O)CC)cc1 — lower, -23.3%
- COC(=O)CC1NC(=O)[C@]1(C)[C@H](C)O (some centres not stated) — lower, -33%
- O=C1N=C(C=c2ccc(=Cc3[nH]c(=O)[nH]c3O)cc2)C(=O)N1 — higher, -14.9%
- CCC1CN2CCc3cc(OC)c(OC)cc3C2CC1CC1c2cc(OC)c(OC)cc2CCN1C(=O)C1CCCN1 (configuration not stated) — higher, 12.1%
- Nc1ccc(C(=O)O)cc1O — higher, 13.9%
- CCCCCCN(C(=O)Oc1ccccc1)C(C#N)c1ccccc1 (configuration not stated) — lower, -16.8%
- Nc1ccc(-c2ccccc2)cc1[N+](=O)[O-] — higher, 16.1%
- Nc1cccnc1NCC(O)c1ccccc1 (configuration not stated) — higher, -9.45%
- CC(=O)NC1CC2c3ccccc3C1([N+](=O)[O-])c1ccccc12 (configuration not stated) — higher, 15.6%
- CCC/C=N/NC(=O)CCCCCCCCCCCCCCCCC — higher, 16.9%
- O=C(Nc1ccccc1)OC1C(OC(=O)c2ccccc2)OC(COC(=O)c2ccccc2)C1OC(=O)c1ccccc1 (configuration not stated) — higher, 0.25%
- CC(=O)OCC1COC(C2CC=CCC2C)O1 (configuration not stated) — higher, -8.35%
- CC(C)=CCC/C(C)=C/CN — higher, 20.4%
- CN(C)C(=O)C1Cc2ccccc2CC1C(=O)N(C)C (configuration not stated) — higher, 0.85%

Source: PubChem BioAssay (NCI)
